# Screening data: PubChem BioAssay, National Center for Advancing Translational Sciences (NCATS)
# KB-V1 cytotox: KB-V1 MDR subline cytotoxicity; KB-V1 MDR cells viability, CellTiter-Glo, 72 h; Potency, µM (top dose mostly 46.1 µM), most hits filed as cytotoxic; hit rate 3.4% among 400,000; AID 1347076; also: % is scaled to controls: 0 for no effect and ±100 for the full control effect; nearly all actives have a fitted effect of over 60% in size
#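 Cells of the MDR subline KB-V1 are plated, dosed with compound at multiple concentrations, and incubated 72 h at 37 degrees C; CellTiter-Glo is then added and luminescence read after 10 min.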
# HT1080 IDH1KD tx: HT-1080 IDH1 knockdown cell toxicity (counter line); HT-1080 IDH1 knockdown viability, ATP luminescence, 48 h; hit rate 2% among 360,000; Potency, µM (series often up to 46.1 µM), inactives show at the top dose activity, negative = toxicity, actives largely listed as cytotoxic;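 also: 0% = DMSO wells and -100% = cell-free medium wells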
#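 HT-1080-IDH1KD cells (IDH1 knocked down), 750/well in RPMI with 5% FBS, treated with compound 48 h at 37 degrees C. Viability by CellTiter-Glo luminescence, normalised to DMSO and no-cell wells; concentration-response curves classed.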
# HT1080-NT tox: kills 2HG-producing HT-1080-NT fibrosarcoma cells; HT-1080-NT fibrosarcoma viability, CellTiter-Glo ATP luminescence, 48 h; Potency, µM (highest dose often 46.1 µM), inactives show at the highest dose activity, negative = less viability, actives largely listed as cytotoxic; hit rate 1.6% among 360,000; AID 686970;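 also: NT is the 2HG producing partner of a matched IDH1 knockdown line; 0% = DMSO-treated cells and -100% = media-only wells without cells; nearly all actives have a fitted effect of over 55% in size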
#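 HT-1080-NT fibrosarcoma cells (2HG-overproducing), 750 cells/well in RPMI with 5% FBS, dosed after 2 h and incubated 48 h at 37C. CellTiter-Glo luminescence normalized to DMSO and no-cell wells; concentration-response curves fitted and classed.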
# KB-3-1 tox: KB-3-1 parental cell cytotoxicity; hit rate 1.4% among 400,000; KB-3-1 viability, CellTiter-Glo ATP luminescence, 72 h; Potency, µM (highest dose often 46.1 µM), actives largely listed as cytotoxic; also: % is scaled to controls: 0 for no effect and ±100 for the full control effect; nearly all actives have a fitted effect of over 60% in size
#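 72 h, 37 °C compound treatment of KB-3-1 parental cells; CellTiter-Glo added, 10 min, luminescence read. Data corrected against DMSO-only plates and normalized before curve fitting.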
# SW480 rerep: induces DNA re-replication in SW480 colon adenocarcinoma cells. SW480 DNA re-replication, Hoechst DNA content imaging, 48 h. Potency, µM (doses to about 46.1 µM), for inactives: at the highest dose re-replication activation, hits mostly activators. hit rate 1.8% among 340,000. AID 624297; also: % of control where 0% means no effect; nearly all actives have a fitted effect of over 55% in size
#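 Per well, 250 cells were exposed to pinned compound for 48 hr. Nuclear DNA was visualised with Hoechst (40 min, 37 C) and total object intensity recorded by fluorescence scanning.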
# MCF10A rereplic: DNA re-replication induction in MCF 10a cells; AID 624296; hit rate 2.9% among 350,000; MCF 10A DNA re-replication, Hoechst nuclear intensity, 48 h; Potency, µM (series often up to 46.1 µM), without a hit: at the top dose activity, positive = re-replication, hits mostly activators; also: % of control where 0% means no effect; nearly all actives have a fitted effect of over 50% in size
# The depositor's hits bear a star; i = inactive; ? = inconclusive; . = no result given; [ ] = another dose, or the depositor's remark. Hits are enriched below; roughly 8% of the tested compounds scored in any of these assays. Calls follow the shape of the dose curve; as a rule, active = well fitted curve in the direction sought with a large enough effect; inconclusive = small, poorly fitted or top-dose-only effect, or another doubt; inactive = no such curve, though single readings can be large; an effect the other way counts as inactive or inconclusive. Potency is read from the fitted curve at half-maximal effect.
SMILES,KB-V1 cytotox,HT1080 IDH1KD tx,HT1080-NT tox,KB-3-1 tox,SW480 rerep,MCF10A rereplic
C/C(=N\Nc1nc2c(s1)CCCC2)c1ccc(Cl)cc1,?,23µM*,23µM*,?,?,?
CCCOC(=O)C1=C(C)CS[C@@H]2[C@H](NC(=O)COc3ccccc3)C(=O)N12,i,.,.,i,.,.
CCCCNC(=O)C[C@@H]1C[C@@]2(C(=O)OC)CCCCC=C2N(Cc2ccc3c(c2)OCO3)C1=O,?,2%,-4%,i,.,.
O=C1N=C2N(CCN3CCCCC3)c3ccccc3N2/C1=C\c1ccc([N+](=O)[O-])s1,i,5%,5%,i,?,18µM*
COc1ccc(C2c3c(n(C)c4ccccc34)C(=O)N2CC(=O)Nc2ccc(C)cc2Cl)cc1 (stereo not drawn),i,.,.,i,.,.
NC(=O)c1cccc(-c2ccnc3c2CC(C(=O)Nc2ccccc2)O3)c1 (stereo not drawn),i,2%,10%,i,.,.
CCc1cc(-c2nc(N)ncc2-c2ccc(Br)cc2)c(O)cc1OC,i,-16%,0%,i,7%,18µM*
CCc1ccc(S(=O)(=O)Nc2ccc3oc(C)c(C(=O)OCCOC)c3c2)cc1,i,.,.,i,.,.
CC1=C(C(=O)OC(C)C)C(c2ccccc2)NC(=S)N1C (stereo not drawn),18µM*,?,-10%,i,?,-1%
CCc1cc(Cn2nc(-c3ccccc3)cc2C(=O)NCCOC)on1,i,8%,8%,i,-43%,0%
COCCCN1C(=O)c2[nH]nc(-c3ccccc3O)c2C1c1cccc(Cl)c1 (stereo not drawn),21µM*,?,26µM*,8.2µM*,16µM*,15µM*
O=S1(=O)c2ccccc2N(Cc2ccc(Cl)cc2F)c2ccccc21,i,.,.,i,.,.
CCn1c2ccccc2c2cc(NC(C)=O)ccc21,?,-4%,2%,i,0%,-2%
O=C(NCCN1CCC(n2c(=O)[nH]c3ccccc32)CC1)c1ccc(Cl)cc1,i,-19%,?,i,.,.
O=C(COc1ccc(Br)cc1)N1CCc2ccccc21,i,5%,7%,i,-7%,-2%
CCC(=O)N1c2ccccc2CC1C(=O)NCCc1cc(OC)c(OC)c(OC)c1 (stereo not drawn),i,.,.,i,.,.
COc1ccc(C=CC(=O)c2ccc(OC)c(OC)c2O)cc1OC,?,26µM*,?,i,?,?
Cc1cccc(NCc2nc3ccccc3n2Cc2ccccc2)c1,?,?,-19%,i,-5%,44%[0.0737 µM]
COc1ccc(OC)c2sc(N3CCN(C(=O)c4ccc5c(c4)CCCC5)CC3)nc12,i,.,.,i,.,.
COc1ccc(-c2noc(C3CC(=O)N(c4ccc(C)c(F)c4)C3)n2)c(OC)c1 (stereo not drawn),i,.,.,i,.,.
Cn1c(-c2ccc3ccccc3n2)[n+](C)c2ccccc21,?,?,?,9.2µM*,-20%,9%
C(=C\c1ccnc2ccccc12)/c1ccc(N2CCN(c3ccc(/C=C/c4ccnc5ccccc45)cc3)CC2)cc1,i,.,.,?,.,.
Cc1cc(C)c2nc(NC(=O)c3ccc([N+](=O)[O-])o3)sc2c1,i,-18%,11%,i,2%,?
COc1ccc(C(=O)Nc2cccc(C)c2)cc1S(=O)(=O)N1CCOCC1,i,10%,23%,i,?,18µM*
O=C(CNC(=O)c1ccc(Cl)cc1)OC1CCOC1=O (stereo not drawn),i,16%,1%,i,-2%,13%
SMILES,KB-V1 cytotox,HT1080 IDH1KD tx,HT1080-NT tox,KB-3-1 tox,SW480 rerep,MCF10A rereplic
Cc1cc(C)cc(NC(=O)Cn2c(=O)n(Cc3ccco3)c(=O)c3oc4ccccc4c32)c1,i,.,.,i,.,.
O=C(NNc1ccc(Cl)cc1)c1cccs1,i,6.5µM*,4.6µM*,i,29%,?
COc1ccc(NC(=O)c2sc(=O)n(Cc3cccc(C(F)(F)F)c3)c2C)cc1OC,?,?,-2%,8.2µM*,.,.
C/C(Cl)=C\Cn1c(NCCc2ccccc2)nc2c1c(=O)n(C)c(=O)n2C,?,12%,-1%,i,21%,18µM*
COC(=O)N=Nc1c(O)n(Cc2ccccc2)c2ccccc12,i,10%,?,i,13%,13%
C#CCOCCOCCOCCNc1nc(N2CCN(C(=O)CCCCCCCCCCNC(=O)Cn3cc(C[C@@H](C)O)nn3)CC2)nc(N2CCN(C(=O)CCCCCCCCCCNC(=O)[C@@H]([C@H](C)O)n3cc(C)nn3)CC2)n1,i,21µM*,18µM*,?,-7%,22%
Cc1c(-c2nsc(NC(=O)c3ccccc3)n2)nnn1-c1ccc(C(F)(F)F)c(Cl)c1,i,.,.,i,.,.
CCCCN1CC(c2nc3ccccc3n2CCCCOc2ccc(C)c(C)c2)CC1=O (stereo not drawn),i,.,.,i,.,.
COc1ccc(C(=O)/C=C/C(=O)N(CC(=O)NC2CCCCC2)Cc2ccc(F)cc2)c(O)c1,16µM*,-25%,-19%,?,?,?
CC(=O)c1ccc(N2CCC(c3cc(-c4ccc(Cl)cc4Cl)n[nH]3)CC2)c([N+](=O)[O-])c1,15µM*,?,14µM*,?,?,?
CCCNC(=O)c1nnsc1S(=O)(=O)c1ccc(Cl)cc1,23µM*,?,13µM*,?,7.3µM*,2.3µM*
Cc1ccc(NCc2cccn2-c2nnc(N3CCCCCC3)s2)cc1,i,.,.,i,.,.
Cc1cc(/C=C2\C(=N)N3N=C(S(C)(=O)=O)SC3=NC2=O)c(C)n1Cc1ccccc1,i,13%,-15%,i,?,21µM*
CCN(Cc1ccccc1)Cc1c(O)ccc2c(=O)c(-c3ccccc3Cl)coc12,i,.,.,i,.,.
Cc1ccc(S(=O)(=O)/N=C(\N)Nc2nc(C)c3ccccc3n2)cc1,9.2µM*,9%,1%,i,-79%,?
COc1ccc(Nc2ncnc3c2cnn3-c2ccc(C)cc2)cc1Cl,i,.,.,i,.,.
C=C1C(=O)OC2C=C(CO)C3OC3C3OC3(C)CC(OC(=O)/C(=C/C)COC(C)=O)C12 (stereo not drawn),i,5.2µM*,-24%,?,0.82µM*,2.1µM*
COc1cccc(CNc2ccc(S(N)(=O)=O)cc2)c1OC,?,-2%,-3%,i,18µM*,19%
O=C(Nc1ccc(Cl)cn1)C1CCN(c2ncnc3c2nc2n3CCCCC2)CC1,21µM*,?,?,?,?,?
CC1(C)C2CCC1(CS(=O)(=O)Nc1ccc(S(=O)(=O)NC3CCCCC3)cc1)C(=O)C2 (stereo not drawn),16µM*,-9%,-7%,i,4%,?
